Shiga inhibitor: inhibitors of Shiga toxin in Vero cells; Vero cells, Shiga toxin protein synthesis inhibition reporter; inhibition, % at 38.7 µM; 290,000 compounds, 9.2% hits; in the data active = inhibition mostly above about 28%, no sharp cut-off; inactive = mostly below about 43%; note: 0% is about no effect
Cycloheximide cs: counter-screen for Shiga toxin inhibitors: cycloheximide protein synthesis inhibition | cell reporter, cycloheximide protein synthesis inhibition counterscreen | max response, % | 300,000 compounds, 12% hits; in the data active = max response mostly above about 13%, no sharp cut-off; inactive = mostly below about 14%; note: read at 38.3 µM for the half of the compounds with a filed dose; 0% is about no effect
NS1 function inh: blocks influenza NS1 protein function; Potency, µM (titrated, usually from 46.1 µM), inactives show top-dose activity, positive = more growth; 270,000 compounds, 0.4% hits; calls by dose curve; note: potency is the fitted concentration of half-maximal effect; actives are rising curves; nearly all actives have a fitted effect of over 50% in size
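OD600 was taken as the measure of yeast growth restored by compound in an NS1-expressing S. cerevisiae strain. Cells had been washed out of glucose medium and diluted 1:100 into galactose -URA medium, pH 6.0.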
Pf growth 48h: P. falciparum growth inhibition at 48 hours (one generation); 310,000 compounds, 5.9% hits; P. falciparum luciferase growth in erythrocytes, 48 h; Potency, µM (series often up to 28.7 µM), for the others: at the top dose activity change, negative = inhibition, most hits filed as inhibitors; note: potency is the fitted concentration of half-maximal effect; % is set by controls: 0 for no effect and ±100 for the full control effect
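Erythrocytes infected with P. falciparum carrying an integrated firefly luciferase reporter (2% hematocrit, 0.1% parasitemia final) were exposed to compounds in RPMI 1640 with 0.5% Albumax at 37 C, 5% CO2. Growth inhibition was scored as reduced luminescence.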
Giardia FBPA inh: Giardia lamblia aldolase inhibition. A8B2U2. purified Giardia FBPA. Potency, µM (highest dose often 59.6 µM), inactives show top-dose activity, negative = inhibition, usual class: inhibitors. 290,000 compounds, 0.71% hits; note: potency is the fitted concentration of half-maximal effect; % is set by controls: 0 for no effect and ±100 for the full control effect; nearly all actives have a fitted effect of over 55% in size
Target sequence (A8B2U2 whole entry, looked up): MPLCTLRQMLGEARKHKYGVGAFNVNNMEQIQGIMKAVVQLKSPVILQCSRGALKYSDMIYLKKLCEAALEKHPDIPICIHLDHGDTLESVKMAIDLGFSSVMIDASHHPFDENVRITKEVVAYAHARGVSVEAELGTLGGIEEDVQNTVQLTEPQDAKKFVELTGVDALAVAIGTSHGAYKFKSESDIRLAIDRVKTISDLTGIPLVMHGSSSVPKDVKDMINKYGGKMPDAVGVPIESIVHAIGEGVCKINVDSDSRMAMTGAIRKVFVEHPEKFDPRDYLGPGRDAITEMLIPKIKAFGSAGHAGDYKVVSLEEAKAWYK
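40 nM FBPA preincubated 10 min at RT with compound (up to 57.5 uM final), then substrate plus GAPDH/TPI/NAD/arsenate coupling and diaphorase/resazurin added. Fluorescence read after 20 min at RT, 525/598 nm.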
Pf growth 96h: inhibits malaria parasite growth, 96 h. 320,000 compounds, 6.9% hits. P. falciparum luciferase reporter growth, 96 h. AID 504834. Potency, µM (titrated, usually from 28.7 µM), for inactives: at the highest dose activity change, negative = inhibition, most hits filed as inhibitors; note: potency is the fitted concentration of half-maximal effect; % is set by controls: 0 for no effect and ±100 for the full control effect
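Erythrocytes infected with luciferase-expressing P. falciparum were dispensed at 2% hematocrit and 0.05% parasitemia (final), then incubated with compounds 96 hours at 37 C in 5% CO2. Luminescence after detection reagent addition reported growth.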
NS1 inh valid: validation of influenza NS1 protein function inhibitors; shares compounds with NS1 function inh; influenza NS1 function cell assay, 15-point titration; activity change, negative = inhibition, % at 32.9 µM; 1,400 tested, under 10 active; AID 492980; calls by dose curve; note: 0% is about no effect
PR8 titer: influenza NS1 inhibitors: inhibition of influenza A/PR/8/34 replication | MDCK infected influenza A/PR/8/34, virus titer TCID50; hits give low values | AID 504647 | shares compounds with NS1 function inh | virus titer (log TCID50), log10 TCID50 at 5 µM | 95 compounds, 30% hits; call rule not given here
Active calls of the source: *; ? = inconclusive; nt = no result shown; [ ] = dose if it differs, or a comment. Compounds with a hit are over-represented: about 21% of the library has one in this group of screens. Unless noted, calls come from the whole dose curve; as a rule, active = well fitted curve in the direction sought with a large enough effect; inconclusive = small, poorly fitted or top-dose-only effect, or another doubt; inactive = no such curve, though single readings can be large; an effect the other way counts as inactive or inconclusive.

SMILES | Shiga inhibitor | Cycloheximide cs | NS1 function inh | Pf growth 48h | Giardia FBPA inh | Pf growth 96h | NS1 inh valid | others
N[C@H](COP(=O)(O)O)C(=O)O | nt | nt | nt | ? | nt | -19% | nt
Fc1ccc(Nc2nc(N3CCOCC3)c3ccccc3n2)cc1 | 2 | -2 | -108% | ? | -5% | ? | nt
C[C@@H](C(=O)Nc1ccc2ccccc2c1)[C@@H]1C[C@@]1(C)[C@@H](NC(=O)c1ccccc1)c1ccccc1 | 10 | 7 | 13µM* | ? | -3% | 13µM* | 15 | PR8 titer=8.7
Cc1nn(-c2cc(N3CCOCC3)ccc2N)c(=O)c2ccccc12 | 4 | -2 | 14µM* | -12% | -1% | -5% | 13
Clc1ccc(N2CCN(c3ncnc4c3oc3ccccc34)CC2)cc1 | -9 | -1 | ? | 14% | 2% | 38% | -3
CC(C)(C)c1ccc(OCC(=O)Nc2ccc(-c3nc4cccnc4o3)cc2)cc1 | 12 | 9 | 15% | 39% | 10% | ? | nt
COCC(=O)N1CCC2(CCCN(Cc3ccccc3)C2)CC1 | nt | nt | nt | nt | -2% | nt | nt
COc1ccc(N(C)S(=O)(=O)c2cccc(C(=O)N3CCN(S(=O)(=O)c4ccc(C)cc4)CC3)c2)cc1 | -2 | -1 | 11µM* | 5.9µM* | nt | 2.6µM* | 4
CCn1c(SCC(=O)O)nnc1-c1cc2c(C)nn(-c3ccccc3)c2s1 | -14 | -4 | ? | 13% | 8% | 8% | 8
CC(C)C1CCC(C(=O)NC(Cc2ccccc2)C(=O)O)CC1 (stereo unspecified) | nt | nt | nt | 1% | ? | 21% | nt
CCCc1nc2ccccc2c(=O)n1-c1c(C)n(C)n(-c2ccccc2)c1=O | 10 | 1 | 4.5µM* | 40% | 1% | nt | -2
N#Cc1c(NC(=O)c2ccco2)sc2c1CCC2 | -25 | -4 | -4% | ? | nt | ? | nt
Cc1cccc2cc(CN(Cc3ccc(F)cc3)Cc3nnnn3C3CCCC3)c(=O)[nH]c12 | -23 | -4 | -23% | -9% | 0% | 153% | nt
CC(=O)Nc1ccc(S(=O)(=O)Nc2nc3ccccc3nc2Nc2cccc(S(N)(=O)=O)c2)cc1 | 7 | -3 | 3% | -1% | 16% | -13% | nt
CCC(C)N(C(=O)COC(=O)c1[nH]c(C)c(C(C)=O)c1C)C1CCS(=O)(=O)C1 (stereo unspecified) | -22 | -5 | 3.2µM* | -15% | 1% | -20% | 1
CC1CN(c2cnn(C(C)C)c(=O)c2Cl)CC(C)O1 (stereo unspecified) | 7 | 3 | 3% | 37% | 12% | 18% | nt
Cc1ccc(S(=O)(=O)N2CC(=NO)C2)cc1 | -17 | 1 | 6.3µM* | 9% | -11% | 13µM* | 14
Cc1ccc(-c2ccc(S(=O)(=O)N3CCN(C)CC3)cc2)cc1 | 69 | 6 | 11µM* | 1% | 7% | nt | -34
Cc1ccc(C(=O)NCc2ccc3c(c2)OCO3)c(C)c1 | 17 | 11 | -18% | 13% | 14% | ? | nt
COc1ccc(N(C)S(=O)(=O)c2cccc(C(=O)OC(C(=O)Nc3cc(C)cc(C)c3)c3ccccc3)c2)cc1 (stereo unspecified) | -2 | -2 | 8.9µM* | -3% | 1% | -5% | 26
O=C(CSc1ccc(-c2nc3ccccc3[nH]2)cn1)Nc1ccc(S(=O)(=O)N2CCCC2)cc1 | 33* | 40* | 14µM* | ? | -6% | ? | 9
COc1ccc(N=Cc2c(O)ccc3ccccc23)cc1 | 25 | 12 | -3% | 10% | ? | 14% | nt
CCOC(=O)N1CCC(NC(=O)c2ccccc2C(=O)O)CC1 | -4 | -2 | ? | 5.9µM* | 2% | 0% | -3
COc1ccc([C@H]2[C@H](C(=O)C(C)(C)C)N3N=Cc4ccccc4C3[C@]23N=C(c2ccccc2)OC3=O)cc1 (stereo partly specified) | 29 | 11 | 2µM* | 13µM* | -10% | 9.3µM* | -10
Cc1ccc(C)n1NC(=O)c1ccc(O)cc1 | 18 | 1 | 11µM* | nt | -6% | 11% | 18
SMILES | Shiga inhibitor | Cycloheximide cs | NS1 function inh | Pf growth 48h | Giardia FBPA inh | Pf growth 96h | NS1 inh valid | others
COC(=O)c1sccc1NC(=O)Nc1cc(C)ccc1OC | -10 | 2 | -19% | -25% | 5% | ? | nt
O=C(O)c1cccc(NS(=O)(=O)c2ccc3nnn(O)c3c2)c1 | 21 | 6 | 7% | 16% | ? | 36% | nt
COc1ccc(-n2cc(C(=O)Nc3cc([N+](=O)[O-])ccc3OC)c3ccccc3c2=O)cc1 | -6 | -2 | 22µM* | -28% | 3% | ? | 9
CC1(C)CC2CC(C)(CN2S(=O)(=O)c2ccc(C(=O)Nc3cccc(S(=O)(=O)N4CCOCC4)c3)cc2)C1 (stereo unspecified) | -7 | 3 | 13µM* | 2.9µM* | -5% | ? | 14
COc1cccc2c(=O)c(C(=O)NCc3cccs3)c[nH]c12 | 76* | 53* | 1.4µM* | 31% | -7% | 3% | -4
CCCCc1ccc(NC(=O)CSC2=C(C#N)C(c3ccco3)C3=C(CCCC3=O)N2)cc1 (stereo unspecified) | -3 | 19* | 20µM* | 1.9µM* | -27% | ? | ?
O=c1ccc(Cl)n[nH]1 | 23 | -1 | 7.9µM* | -5% | 4% | 77% | 14
Cc1cc(C)cc(/C=C/C2OCC(O)C2Oc2ccc(C3CCCC3)cc2)c1 (stereo unspecified) | nt | nt | nt | nt | 2%[12.9 µM] | nt | nt
C[C@@H](C(=O)Nc1ccc2ccccc2c1)[C@H]1C[C@]1(C)[C@H](NC(=O)c1cccnc1)c1ccccc1 | -15 | -6 | 14µM* | 5.2µM* | -8% | 5.2µM* | -3 | PR8 titer=8
CN(C(=O)C1CCCO1)c1nnc(-c2ccncc2)s1 (stereo unspecified) | -4 | 10 | -9% | 20% | 6% | 217% | nt
O=C(CSCC(=O)N1CCCc2ccccc21)Nc1nc(-c2ccccc2)cs1 | 33 | 18* | 20µM* | 29% | 1% | -73% | -25
C=C(C)Cn1c(=O)c2c(nc3n2CC(C)CN3Cc2ccccc2)n(C)c1=O (stereo unspecified) | -13 | -4 | -12% | ? | 5% | ? | nt
Cc1ccc2nc(NNC(=O)c3ccc(S(=O)(=O)N4CCc5ccccc5C4)cc3)sc2c1 | 19 | 8 | 10µM* | 1.9µM* | 11% | 2.9µM* | ?

Bioassay records as filed in PubChem.
